# For part of these data: Potency and affinity values are given separately.
# Columns and labels:
# Staphylococcus aureus = test: Antibacterial activity against Staphylococcus aureus MRSA ATCC 43300 (CO-ADD:GP_020); MIC in CAMBH media using NBS plates, by Resazurin F(560/590); assay type: functional; conditions: Concentration 20 uM, ASSAY_TEST Inhibition of Bacterial Growth, detection method Resazurin, Fluorescence (ex560/em590), MEDIA CAMHB, plate type 384well, CORNING #3640, time 18 hr
# Acinetobacter baumannii = test: Antibacterial activity against Acinetobacter baumannii ATCC 19606 (CO-ADD:GN_034); MIC in CAMBH media using NBS plates, by Resazurin F(560/590); assay type: functional; conditions: Concentration 20 uM, ASSAY_TEST Inhibition of Bacterial Growth, detection method Resazurin, Fluorescence (ex560/em590), MEDIA CAMHB, plate type 384well, CORNING #3640, time 18 hr
# Escherichia coli = test: Antibacterial activity against Escherichia coli ATCC 25922 (CO-ADD:GN_001); MIC in CAMBH media using NBS plates, by Resazurin F(560/590); assay type: functional; conditions: Concentration 20 uM, ASSAY_TEST Inhibition of Bacterial Growth, detection method Resazurin, Fluorescence (ex560/em590), MEDIA CAMHB, plate type 384well, CORNING #3640, time 18 hr
# Klebsiella pneumoniae = conditions: Concentration 20 uM; ASSAY_TEST Inhibition of Bacterial Growth; detection method Absorption (OD600); MEDIA CAMHB; plate type 384well; NBS; CORNING #3640; time 18 hr
# Candida albicans = conditions: 20 µM
# Cryptococcus neoformans = conditions: Concentration 20 uM; ASSAY_TEST Inhibition of Fungal Growth; detection method Resazurin; Absorption (OD600-OD570); plate type 384well; NBS; CORNING #3640
SMILES,Inhibition (Staphylococcus aureus),Inhibition (Acinetobacter baumannii),Inhibition (Escherichia coli),Inhibition (Klebsiella pneumoniae),Inhibition (Candida albicans),Inhibition (Cryptococcus neoformans)
O=C(Nc1cccc([N+](=O)[O-])c1)c1cccc(C(=O)Nc2cccc([N+](=O)[O-])c2)c1,-2.9%,3.66%,1.98%,5.84%,-0.13%,37.96%
COc1ccccc1NC(=O)c1cc2ccccc2cc1O,12.35%,5.68%,6.98%,12.44%,-0.94%,-6.93%
COc1cc(/C=C2\CCOC2=O)cc(OC)c1OC,4.75%,13.86%,8.29%,12.15%,2.88%,-2.47%
O=C(Nc1cccc(-c2ccccc2)c1)N1CCN(C(=O)Nc2cccc(-c3ccccc3)c2)CC1,26.71%,-7.47%,7.55%,6.58%,-1.22%,-2.57%
O=C(Nc1ccccc1-c1ccccc1)C(=O)Nc1ccccc1-c1ccccc1,3.9%,-8.51%,-14.91%,2.5%,2.13%,4.35%
CC(C)c1ncc(CO)n1Cc1c(Cl)cccc1Cl,10.51%,3.11%,9.5%,7.27%,0.71%,-9.37%
Cc1c(Cc2ccccc2)[n+]([O-])c2ccccc2[n+]1[O-],19.3%,-9.71%,20.29%,-6.69%,-1.35%,-12.82%
Cc1n[nH]c2c([N+](=O)[O-])c(=O)[nH]c(=O)n12,3.86%,-12.95%,12.3%,7.43%,0.29%,-13.65%
OC(C#Cc1ccccc1)(c1ccccc1)c1ccccc1,14.7%,1.28%,-2.05%,4.96%,3.27%,-7.2%
O=C(Nc1cccc(Cl)c1)Nn1cnnc1,17.05%,8.62%,2.61%,6%,3.98%,-3.41%
Cc1cccn2c(S)nnc12,10.19%,-5.53%,13.03%,17.76%,5.89%,-6.48%
Cn1cnc([N+](=O)[O-])c1Sc1nc[nH]n1,12.64%,10.96%,6.64%,17.02%,2.6%,-9.11%
NC(=O)c1ncn2c(=O)n(CCCl)nnc12 [MITOZOLOMIDE],-4.1%,10.43%,3.54%,6.17%,2.26%,-10.87%
O=C(O)c1ccccc1C(=O)Nc1ccccc1[N+](=O)[O-],3.12%,5.2%,12.47%,12.98%,4.76%,-12.04%
CCOC(=O)Nc1ccc2[nH]c(-c3cscn3)nc2c1,14.96%,-19.41%,13.31%,4.63%,-2.03%,-11.31%
Cc1c(Cl)cccc1Nc1ncccc1C(=O)OCC(O)CO (centres undefined) [CLONIXERIL],16.87%,6.56%,-0.19%,9.09%,-1.76%,-6.15%
O=C(O)c1cnn2c(S)ncnc12,16.65%,-14.23%,9.48%,8.17%,-0.99%,-3.32%
Nc1ccccc1C(=O)Nc1ccc(Cl)cc1Cl,13.76%,-19.7%,13.8%,0.81%,3.17%,-17.52%
N=C(NOC(=O)c1ccccc1)C(Cc1ccccc1)C(=O)NOC(=O)c1ccccc1 (centres undefined),11.08%,-11.45%,18.34%,10.4%,7.02%,-11.11%
O=c1[nH]nc(-c2cc(-c3ccccc3)nc3ccccc23)o1,7.26%,-11.03%,4.61%,4.91%,0.17%,-2.09%
CCOC(=O)Nc1ccc2nc(Sc3ccc(Cl)cc3)sc2c1,12.84%,1.81%,-1.5%,17.17%,10.2%,-3.93%
O=C1/C(=C/c2ccc([N+](=O)[O-])cc2)CCc2ccccc21,6.03%,-4.9%,11.7%,8.24%,3.4%,-8.15%
Cc1cccnc1NC(=O)c1csnn1,5.73%,-12.69%,4.7%,9.01%,-1.09%,-4.1%
CSc1nc(C)cc(S)n1,0.72%,-7.16%,3.46%,5.27%,18.9%,-4.48%
CCOC(=O)Cc1cnc(S)nc1O,9.6%,-11.54%,7.99%,8.74%,1.43%,-1.74%

SMILES,Inhibition (Staphylococcus aureus),Inhibition (Acinetobacter baumannii),Inhibition (Escherichia coli),Inhibition (Klebsiella pneumoniae),Inhibition (Candida albicans),Inhibition (Cryptococcus neoformans)
COc1ccc(/C(C#N)=C/c2cccnc2)cc1,17.02%,-13.68%,11.08%,6.19%,11.3%,-16.52%
Cc1csc(/N=N/c2ccc(N(C)C)cc2)[n+]1[O-],7.37%,-4.68%,8.16%,7.6%,0.83%,-12.25%
Cc1nc(S)nc(O)c1CCC1OCCO1,13.84%,-2.91%,10.14%,-2.98%,-0.82%,-7.17%
Cn1ncc2c(O)nc(N)nc21,6%,-7.72%,12.24%,14.42%,-0.53%,20.28%
CCSc1nc(C)cc(S)n1,8.56%,-11.79%,13.36%,13.31%,25.2%,-6%
CNc1ncnc2c1cnn2C1CCCCO1 (centres undefined),3.48%,-13.53%,9.64%,6.75%,-2.26%,-11.76%
Nc1ccc(Oc2ccc(N)c([N+](=O)[O-])c2)cc1[N+](=O)[O-],19.29%,-5.09%,4.4%,9.85%,10.1%,-3.81%
CCc1oc2ccccc2c1C(=O)c1cc(Br)c(O)c(Br)c1 [BENZBROMARONE],-12.4%,-9.24%,7.93%,12.45%,9.57%,-6.93%
Cc1c([N+](=O)[O-])oc2c1C(=O)NCCC2,15.45%,5.11%,5.84%,9.17%,2.94%,-11.37%
OCc1nc2nc(Cl)c(Cl)[nH]c-2n1,-3.73%,14.74%,-8.33%,8.57%,1.75%,-8.15%
N#CC1=C2CCCCC2(O)NC1=O (centres undefined),6.52%,-3.34%,7.41%,2.61%,-0.03%,-5.83%
Cn1cnc2ncnn2c1=S,0.31%,-8.2%,-1.17%,-0.39%,2.7%,-8.45%
c1ccc(Nc2cccc3c(Nc4ccccc4)cccc23)cc1,-4.86%,-14.93%,9.5%,12.7%,-0.47%,-1.96%
Cl.O=C(O)c1ccc(NCc2nc3ccccc3[nH]2)cc1,0.21%,-0.88%,-3.07%,12.5%,1.6%,-6.81%
CC(C)CNC(=O)/C=C\C(=O)O,-0.87%,-6.9%,-14.17%,9.3%,3.69%,32.61%
COC1C(=O)CCC2(CO2)C1(O)C1(C)OC1CC=C(C)C (centres undefined),-15.99%,-18.89%,14.59%,5.17%,9.99%,-9.09%
COc1ccc2c(n1)Sc1nc3ccccc3nc1N2,9.7%,-15.29%,7.15%,4.25%,3.02%,-8.75%
Cc1c(C#N)c2n(c1C)CCCC(=O)N2,39.05%,3.89%,19.57%,7.55%,10.6%,5.76%
O=C1c2cc([N+](=O)[O-])ccc2-c2cc(Br)c(NC(=NO)C(F)(F)F)cc21,19.28%,-25.99%,18.87%,6.86%,-4.85%,-6.6%
CN1N=C(N)c2cn(C3OC(COP(=O)(O)O)C(O)C3O)c3ncnc1c23 (centres undefined),8.75%,8.14%,-1.62%,4.46%,-1.48%,-0.7%
O=C1c2ccccc2C2=C3C(O)=NN=C3CCN12,13.67%,14.87%,4.79%,9.82%,5.2%,-1.84%
CC(=O)Oc1ccc(OC(C)=O)c2c1CC(C)=C(C)C2,4.66%,-3.24%,12.77%,4.69%,1.46%,-18.35%
Cc1csc(NC(=O)c2ccc(C(=O)Nc3nc(C)cs3)cc2)n1,-1.48%,17.46%,2.37%,21.27%,-0.71%,-1.68%
O=[N+]([O-])C1C(c2ccccc2)C12c1ccccc1-c1ccccc12 (centres undefined),1.75%,-9.94%,13.79%,-4%,-1.91%,-10.55%
